A short description of assay [1]: optical density shifts of acrAB sulA E. coli – strain DRC41, OD650, 48 h, E. coli filamentation inducer project, primary screen (AID 1152).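 Also: E. coli MC1000 strain DRC41 lacking acrAB efflux pump and sulA.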 Conditions: higher = more signal, called active from +8 up or from −8 down.
Assay [2] in a line: probe aLefty1 binding on compound microarray – biochemical, small-molecule microarray, 635/667 nm fluorescence, primary screen (AID 1153).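 Also: score merges spot fluorescence with signal-to-noise ratio from the scanned slide images.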 Conditions: higher = more signal.
The nature of assay [3]: plasmodial surface anion channel blockers, osmotic lysis – cell-based, P. falciparum Indochina, OD700, 1 h, primary screen (AID 1154). Conditions: P. falciparum Indochina infected RBC osmotic lysis, higher = more signal, called active from +8 up or from −8 down.
A short description of assay [4]: plasmodial surface anion channel blockers, osmotic lysis – cell-based, P. falciparum Indochina, OD700, 2 h, primary screen (AID 1155).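 Also: lysis reports solute entry through the parasite surface anion channel PSAC.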 Conditions: P. falciparum Indochina infected erythrocytes, higher = more signal, called active from +8 up or from −8 down.
A short description of assay [5]: changes in parasitized red cell lysis, either direction – P. falciparum Indochina, OD700, 3 h, PSAC antagonist project, primary screen (AID 1156). Conditions: P. falciparum-infected erythrocytes, osmotic lysis, higher = more signal, called active from +8 up or from −8 down.
The nature of assay [6]: plasmodial surface anion channel blockers, osmotic lysis – cell-based, P. falciparum Indochina, OD700, 18 h, primary screen (AID 1157). Conditions: P. falciparum Indochina infected erythrocytes, osmotic lysis OD700, 18 h; higher = more signal, called active from +8 up or from −8 down.
The nature of assay [7]: S6 kinase pathway phospho-S6 level changes – cell-based, A549, cytoblot, luminescence, serum-stimulated, primary screen (AID 1158).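 Also: serum-stimulated A549 lung adenocarcinoma cells; signal is phosphorylated S6 detected by cytoblot immunostaining with HRP secondary.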 Conditions: 5 h, higher = more signal.
In assay [8] the target is NADPH oxidase 2 (Homo sapiens) (UniProt P04839). Briefly: compounds shifting NOX2 Amplex Red fluorescence – cell-based, HEK293-NOX2, PMA-stimulated, NOX inhibitor project, primary screen (AID 1159). Also: test concentration not given here. Conditions: 45 min, higher = more signal, called active from +8 up or from −8 down.
For assay [9], the target named is NADPH oxidase 4 (Homo sapiens) (UniProt Q9NPH5). The experiment in a line: compounds shifting NOX4 Amplex Red fluorescence – cell-based, HEK293-NOX4, tetracycline-induced, NOX inhibitor project, primary screen (AID 1160). Conditions: HEK293-NOX4, Amplex Red H2O2 fluorescence, 45 min; higher = more signal, called active from +8 up or from −8 down.
Assay [10] addresses NADPH oxidase 5 (Homo sapiens) (UniProt Q96PH1). The experiment in a line: compounds shifting NOX5 Amplex Red fluorescence – cell-based, HEK293-NOX5, NOX inhibitor project, primary screen (AID 1161). Conditions: HEK293-NOX5, ionomycin, 45 min, higher = more signal.
A short description of assay [11]: compound effects on lung adenocarcinoma cell viability – A549, calcein-AM fluorescence, 48 h, basal, profiling panel (AID 1162). Also: test concentration not given here. Conditions: higher = more signal.
A short description of assay [12]: compound effects on differentiated 3T3-L1 adipocyte viability – cell-based, 3T3-L1 adipocytes, calcein-AM fluorescence, 48 h, basal, profiling panel (AID 1163). Also: test concentration not given here. Conditions: 3T3-L1 adipocytes viability, higher = more signal.
Assay [13] is described as follows: compound effects on hepatocellular carcinoma cell viability – HepG2, calcein-AM fluorescence, 48 h, basal, profiling panel (AID 1164). Also: test concentration not given here. Conditions: higher = more signal.
Assay [14] in a line: compound effects on multiple myeloma cell viability – MM1S, calcein-AM fluorescence, 48 h, basal, profiling panel (AID 1165). Also: test concentration not given here. Conditions: higher = more signal.
A short description of assay [15]: calcein-AM signal in unstimulated myeloma cells – cell-based, calcein-AM fluorescence, 48 h, PK04 Diversity Set, profiling panel (AID 1166).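 Also: cells grown under basal conditions without added stimulus; test concentration not given here.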 Conditions: RPMI8226 myeloma viability, higher = more signal.
Assay [16] in a line: JC-1 mitochondrial signal, unstimulated HepG2 cells – cell-based, JC-1 fluorescence, 24 h, 100 nL compound, profiling panel (AID 1167). Also: test concentration not given here. Conditions: HepG2 mitochondrial potential, higher = more signal.
Assay [17] can be described thus: JC-1 mitochondrial signal, unstimulated adipocytes – cell-based, JC-1 fluorescence, 3T3-L1 adipocytes, 24 h, 100 nL compound, profiling panel (AID 1168). Also: test concentration not given here. Conditions: JC-1 mitochondrial fluorescence, higher = more signal, called active from +8 up or from −8 down.
The nature of assay [18]: JC-1 mitochondrial signal, unstimulated myeloma cells – cell-based, JC-1 fluorescence, RPMI8226, 24 h, 100 nL compound, profiling panel (AID 1169). Also: test concentration not given here. Conditions: JC-1 mitochondrial potential fluorescence, higher = more signal.
Assay [19] can be described thus: JC-1 mitochondrial signal, unstimulated MM1S myeloma – cell-based, JC-1 fluorescence, 24 h, 100 nL compound, profiling panel (AID 1170). Also: test concentration not given here. Conditions: MM1S mitochondrial potential, higher = more signal.
A short description of assay [20]: resazurin metabolic signal in A549 cells – cell-based, resazurin fluorescence, 24 h, PK04 Diversity Set, profiling panel (AID 1171). Also: test concentration not given here. Conditions: A549 viability, higher = more signal, called active from +8 up or from −8 down. Background: The colour change of resazurin is a common sign of viable cells or microbes.

Each structure is given as a SMILES string. Active and inactive are the calls of the source.

Results on 4 compounds are retold here after PubChem BioAssay.

Sequence of NADPH oxidase 2 (Homo sapiens) (P04839 whole entry, looked up): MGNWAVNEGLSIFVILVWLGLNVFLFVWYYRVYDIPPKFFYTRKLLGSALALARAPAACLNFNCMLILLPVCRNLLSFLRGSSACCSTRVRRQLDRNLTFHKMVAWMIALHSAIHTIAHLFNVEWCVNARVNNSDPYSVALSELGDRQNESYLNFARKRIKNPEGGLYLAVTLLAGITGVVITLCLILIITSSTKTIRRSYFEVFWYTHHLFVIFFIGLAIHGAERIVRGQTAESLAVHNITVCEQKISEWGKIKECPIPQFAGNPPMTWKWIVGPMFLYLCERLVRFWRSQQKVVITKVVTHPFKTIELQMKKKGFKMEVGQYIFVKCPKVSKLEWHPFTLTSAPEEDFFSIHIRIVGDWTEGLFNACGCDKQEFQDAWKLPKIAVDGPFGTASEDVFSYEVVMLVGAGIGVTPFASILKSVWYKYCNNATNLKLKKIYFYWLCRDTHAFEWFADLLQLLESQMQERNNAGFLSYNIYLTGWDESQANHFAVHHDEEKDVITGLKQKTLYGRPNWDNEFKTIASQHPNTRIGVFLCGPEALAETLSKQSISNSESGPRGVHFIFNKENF
Sequence of NADPH oxidase 4 (Homo sapiens) (Q9NPH5 whole entry, looked up): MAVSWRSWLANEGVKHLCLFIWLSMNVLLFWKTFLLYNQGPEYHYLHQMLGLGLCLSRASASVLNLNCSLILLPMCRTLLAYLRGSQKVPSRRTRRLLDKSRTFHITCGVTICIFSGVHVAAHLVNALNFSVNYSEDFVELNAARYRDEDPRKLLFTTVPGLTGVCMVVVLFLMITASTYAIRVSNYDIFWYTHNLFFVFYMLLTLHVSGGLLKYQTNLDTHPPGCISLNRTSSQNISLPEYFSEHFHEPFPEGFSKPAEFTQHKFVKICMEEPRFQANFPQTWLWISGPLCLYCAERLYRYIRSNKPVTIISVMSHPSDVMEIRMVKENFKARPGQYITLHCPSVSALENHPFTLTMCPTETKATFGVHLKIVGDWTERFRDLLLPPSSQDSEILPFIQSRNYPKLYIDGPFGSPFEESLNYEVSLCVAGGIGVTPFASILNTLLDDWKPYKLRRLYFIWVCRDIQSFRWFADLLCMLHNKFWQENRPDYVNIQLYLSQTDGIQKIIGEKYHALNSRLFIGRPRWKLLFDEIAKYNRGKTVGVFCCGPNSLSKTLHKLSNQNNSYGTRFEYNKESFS
Sequence of NADPH oxidase 5 (Homo sapiens) (Q96PH1 whole entry, looked up): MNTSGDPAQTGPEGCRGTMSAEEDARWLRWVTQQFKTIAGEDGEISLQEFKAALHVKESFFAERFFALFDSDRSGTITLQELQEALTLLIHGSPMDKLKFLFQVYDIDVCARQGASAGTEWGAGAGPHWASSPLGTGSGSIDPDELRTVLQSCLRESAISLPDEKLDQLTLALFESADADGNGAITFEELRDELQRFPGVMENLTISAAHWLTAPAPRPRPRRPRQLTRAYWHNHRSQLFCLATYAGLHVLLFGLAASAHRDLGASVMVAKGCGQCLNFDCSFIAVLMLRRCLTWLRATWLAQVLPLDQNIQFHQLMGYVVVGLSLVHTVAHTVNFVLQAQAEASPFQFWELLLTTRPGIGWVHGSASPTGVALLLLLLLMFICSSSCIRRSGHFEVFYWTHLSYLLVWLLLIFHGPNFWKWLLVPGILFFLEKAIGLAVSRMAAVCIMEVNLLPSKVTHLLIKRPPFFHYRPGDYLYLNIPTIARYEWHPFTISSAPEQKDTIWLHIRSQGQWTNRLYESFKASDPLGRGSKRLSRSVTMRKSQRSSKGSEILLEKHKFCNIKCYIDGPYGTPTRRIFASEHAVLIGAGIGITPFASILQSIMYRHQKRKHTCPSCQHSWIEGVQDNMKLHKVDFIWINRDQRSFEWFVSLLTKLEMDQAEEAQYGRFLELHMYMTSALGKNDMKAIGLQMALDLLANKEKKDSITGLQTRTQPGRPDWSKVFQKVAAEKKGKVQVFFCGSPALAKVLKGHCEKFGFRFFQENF

In the case of `COc1ccc(C(O)C2C=CC3C(=O)N(c4ccccc4)C(=O)C3N2Nc2ccccc2)cc1OCc1ccccc1` (stereo not given), the z-score is -1.1 (inactive) in assay [1]; 3.82 (inactive) in [3]; 1.49 (inactive) in assay [4]; 0.421 (inactive) in assay [5]; 1.1 (inactive) in [6]; -1.39 in [7]. Besides, the z-score in [8] is -1.19 (inactive); in assay [9], -3.65 (inactive); in assay [10], -2.48; in assay [11], 0.677; in assay [12], -1.4; in [13], 1.29. Also, the z-score in assay [14] was 0.337; in [15], -0.29; in [16] it was -1.02; in assay [17], -0.514 (inactive); in assay [18], -0.307; in [19], -0.699. The z-score in assay [20] is 0.789 (inactive). In addition, the composite z-score in assay [2] was 0.0924.

With `O=C1NC(=O)C2C1C=CC(C(O)c1ccc(Br)cc1)N2Nc1ccccn1` (stereo not given), the z-score was -0.325 (inactive) in assay [1]; -0.0691 (inactive) in assay [3]; -1.06 (inactive) in [4]; 0.215 (inactive) in [5]; -1.94 (inactive) in assay [6]; 0.599 in assay [7]. For the same compound, the z-score in assay [8] was -1.54 (inactive); in assay [9], -2.6 (inactive); in assay [10], -1.93; in [11], 0.636; in assay [12], 0.805; in [13], 0.909. For the same compound, the z-score in assay [14] was -0.0483; in [15] it was -0.767; in [16], -0.169; in [17], 0.195 (inactive); in [18] it was 0.698; in [19], -0.273. Moreover, the z-score in [20] is -1.58 (inactive). The composite z-score in assay [2] was 0.5.

For `C[C@@H]1ON(c2ccc(C(=O)OC(C)(C)C)cc2)[C@H](c2ccc(Br)cc2)[C@H]1C(=O)N1C(=O)OC[C@H]1Cc1ccccc1`, the z-score is 0.351 (inactive) in assay [1]; 0.393 (inactive) in [3]; 0.358 (inactive) in assay [4]; -0.65 (inactive) in [5]; 0.428 (inactive) in [6]; 0.479 in [7]. In addition, the z-score in assay [8] was -0.495 (inactive); in [9] it was 0.0298 (inactive); in assay [10], 0.191; in [11] it was 0.136; in [12], 0.393; in assay [13], 0.889. The z-score was -0.486 in assay [14]; -0.403 in assay [15]; 0.401 in [16]; -0.728 (inactive) in [17]; -1.1 in [18]; 0.24 in assay [19]. For the same compound, the z-score in [20] was 1.23 (inactive). In addition, in assay [2], the composite z-score was -0.0241.

With `[N-]=[N+]=Nc1ccccc1C[C@@]1(C(=O)O)N=C(c2ccc(OCCCO)cc2)O[C@@H]1c1ccccc1`, the z-score is -0.265 (inactive) in assay [1]; 17.7 (active) in [3]; 1.37 (inactive) in assay [4]; -1.14 (inactive) in assay [5]; 0.245 (inactive) in assay [6]; -0.405 in assay [7]. Besides, the z-score in assay [8] is -0.135 (inactive); in assay [9] it was 1.27 (inactive); in assay [10] it was 1.24; in [11], -0.0649; in assay [12], -0.532; in assay [13], -0.222. In addition, the z-score is -1.78 in assay [14]; -1.26 in assay [15]; -1.65 in [16]; -0.0754 (inactive) in assay [17]; 0.00697 in assay [18]; -0.187 in assay [19]. Moreover, the z-score in assay [20] is 0.293 (inactive). The same compound gave a composite z-score in [2] of 0.273.
